# Positions count from the first letter of the chain named.
# Tests used:
# Test in all cases: yeast three-hybrid, YBZ-1, SC-Leu-His + 0.5 mM 3-AT, 4 days
# Conditions in all cases: tags: N-Gal4 AD-HA kept; label: inside an RPR1-promoter hybrid RNA with tandem MS2 sites; ssRNA
# PUM1 PUF domain R6-YRI = biological target: T1, PUM1 PUF domain R6-YRI (Homo sapiens, UniProt Q14671 828-1176, N1043Y;Y1044R;Q1047I)
# T1 sequence: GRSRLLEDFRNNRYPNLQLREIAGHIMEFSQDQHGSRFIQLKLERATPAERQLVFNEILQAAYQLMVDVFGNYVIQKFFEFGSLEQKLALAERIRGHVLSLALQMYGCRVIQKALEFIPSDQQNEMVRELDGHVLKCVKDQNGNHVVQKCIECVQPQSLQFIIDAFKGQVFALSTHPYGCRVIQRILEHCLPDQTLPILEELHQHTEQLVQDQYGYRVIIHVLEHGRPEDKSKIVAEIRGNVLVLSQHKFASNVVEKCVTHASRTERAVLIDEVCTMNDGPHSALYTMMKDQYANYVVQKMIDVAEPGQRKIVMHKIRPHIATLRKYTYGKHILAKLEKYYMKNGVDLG
# Outline: (§1)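 Sequencing with Illumina followed PCR amplification of the repeat regions from transformants grown four days on SC-Leu (input) or SC-Leu-His + 0.5 mM 3-AT (selection). The transformants were strain YBZ-1 with a LexA–MS2 coat fusion and a HIS3 reporter, carrying Pumilio-1 PUF domain libraries and matching RNA elements. The interaction score is the log change in variant frequency from input to selection, computed in log2 with a pseudocount of 1 for absent variants.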
# PUM1 PUF domain R6-KWG = biological target: T2, PUM1 PUF domain R6-KWG (Homo sapiens, UniProt Q14671 828-1176, N1043K;Y1044W;Q1047G)
# T2 sequence: T1 sequence with Y216K, R217W, I220G
# Outline: as §1
# PUM1 PUF domain R3-KSR = PUM1 PUF domain R3-KSR (Homo sapiens, UniProt Q14671 828-1176, C935K;R936S;Q939R)
# Outline: as §1
# PUM1 PUF domain R4-GQS = PUM1 PUF domain R4-GQS (Homo sapiens, UniProt Q14671 828-1176, N971G;H972Q;Q975S)
# Outline: as §1
# PUM1 PUF domain R5-GLR = PUM1 PUF domain R5-GLR (Homo sapiens, UniProt Q14671 828-1176, C1007G;R1008L;Q1011R)
# Outline: as §1
# PUM1 PUF domain R4-EFD = PUM1 PUF domain R4-EFD (Homo sapiens, UniProt Q14671 828-1176, N971E;H972F;Q975D)
# Outline: as §1
# PUM1 PUF domain R5-MRD = PUM1 PUF domain R5-MRD (Homo sapiens, UniProt Q14671 828-1176, C1007M;Q1011D)
# Outline: as §1
# PUM1 PUF domain R5-RRA = PUM1 PUF domain R5-RRA (Homo sapiens, UniProt Q14671 828-1176, C1007R;Q1011A)
# Outline: as §1
# PUM1 PUF domain R5-LFS = PUM1 PUF domain R5-LFS (Homo sapiens, UniProt Q14671 828-1176, C1007L;R1008F;Q1011S)
# Outline: as §1
# PUM1 PUF domain R6-SYR = biological target: T3, PUM1 PUF domain R6-SYR (Homo sapiens, UniProt Q14671 828-1176, N1043S;Q1047R)
# T3 sequence: T1 sequence with Y216S, R217Y, I220R
# Outline: as §1
# PUM1 PUF domain R5-LYL = PUM1 PUF domain R5-LYL (Homo sapiens, UniProt Q14671 828-1176, C1007L;R1008Y;Q1011L)
# Outline: as §1
# PUM1 PUF domain R1-RFC = PUM1 PUF domain R1-RFC (Homo sapiens, UniProt Q14671 828-1176, S863R;R864F;Q867C)
# Outline: as §1
# PUM1 PUF domain R1-KWC = PUM1 PUF domain R1-KWC (Homo sapiens, UniProt Q14671 828-1176, S863K;R864W;Q867C)
# Outline: as §1
# PUM1 PUF domain R5-KRY = PUM1 PUF domain R5-KRY (Homo sapiens, UniProt Q14671 828-1176, C1007K;Q1011Y)
# Outline: as §1
# PUM1 PUF domain R5-RLT = PUM1 PUF domain R5-RLT (Homo sapiens, UniProt Q14671 828-1176, C1007R;R1008L;Q1011T)
# Outline: as §1
# PUM1 PUF domain R5-TGR = PUM1 PUF domain R5-TGR (Homo sapiens, UniProt Q14671 828-1176, C1007T;R1008G;Q1011R)
# Outline: as §1
# PUM1 PUF domain R7-GSV = PUM1 PUF domain R7-GSV (Homo sapiens, UniProt Q14671 828-1176, S1079G;N1080S;E1083V)
# Outline: as §1
# PUM1 PUF domain R7-QPG = PUM1 PUF domain R7-QPG (Homo sapiens, UniProt Q14671 828-1176, S1079Q;N1080P;E1083G)
# Outline: as §1
# PUM1 PUF domain R8-RHD = PUM1 PUF domain R8-RHD (Homo sapiens, UniProt Q14671 828-1176, N1122R;Y1123H;Q1126D)
# Outline: as §1
# PUM1 PUF domain R2-AKP = PUM1 PUF domain R2-AKP (Homo sapiens, UniProt Q14671 828-1176, N899A;Y900K;Q903P)
# Outline: as §1
sequence,measurement,setting,value
GGCUAGAACUAGUGGAUCCCCCGGCGCCCGGCGGCUCGAGCCCGGGUAAGUGAAAAUAGUCUGCAUGCCGCCGGGCGCCAUGCCUGCAGGUCGACUCUAGAAAACAUG,binding signal,PUM1 PUF domain R6-YRI,3.61 log2 enrichment (interaction score)
same,binding signal,PUM1 PUF domain R6-KWG,5.8 log2 enrichment (interaction score)
GGCUAGAACUAGUGGAUCCCCCGGCGCCCGGCGGCUCGAGCCCGGGUAAGUGUAAGUAGUCUGCAUGCCGCCGGGCGCCAUGCCUGCAGGUCGACUCUAGAAAACAUG,binding signal,PUM1 PUF domain R3-KSR,1.19 log2 enrichment (interaction score)
GGCUAGAACUAGUGGAUCCCCCGGCGCCCGGCGGCUCGAGCCCGGGUAAGUGUAAUUAGUCUGCAUGCCGCCGGGCGCCAUGCCUGCAGGUCGACUCUAGAAAACAUG,binding signal,PUM1 PUF domain R3-KSR,4.1 log2 enrichment (interaction score)
GGCUAGAACUAGUGGAUCCCCCGGCGCCCGGCGGCUCGAGCCCGGGUAAGUGUAAAUAGUCUGCAUGCCGCCGGGCGCCAUGCCUGCAGGUCGACUCUAGAAAACAUG,binding signal,PUM1 PUF domain R4-GQS,2.47 log2 enrichment (interaction score)
same,binding signal,PUM1 PUF domain R5-GLR,1.61 log2 enrichment (interaction score)
same,binding signal,PUM1 PUF domain R4-EFD,2.17 log2 enrichment (interaction score)
same,binding signal,PUM1 PUF domain R5-MRD,2.65 log2 enrichment (interaction score)
same,binding signal,PUM1 PUF domain R5-RRA,1.06 log2 enrichment (interaction score)
same,binding signal,PUM1 PUF domain R5-LFS,2.29 log2 enrichment (interaction score)
same,binding signal,PUM1 PUF domain R6-SYR,6.46 log2 enrichment (interaction score)
same,binding signal,PUM1 PUF domain R5-LYL,2.85 log2 enrichment (interaction score)
GGCUAGAACUAGUGGAUCCCCCGGCGCCCGGCGGCUCGAGCCCGGGUAAGUGUAAAUCGUCUGCAUGCCGCCGGGCGCCAUGCCUGCAGGUCGACUCUAGAAAACAUG,binding signal,PUM1 PUF domain R1-RFC,3.46 log2 enrichment (interaction score)
GGCUAGAACUAGUGGAUCCCCCGGCGCCCGGCGGCUCGAGCCCGGGUAAGUGUAAAUUGUCUGCAUGCCGCCGGGCGCCAUGCCUGCAGGUCGACUCUAGAAAACAUG,binding signal,PUM1 PUF domain R1-KWC,3.86 log2 enrichment (interaction score)
GGCUAGAACUAGUGGAUCCCCCGGCGCCCGGCGGCUCGAGCCCGGGUAAGUGUCAAUAGUCUGCAUGCCGCCGGGCGCCAUGCCUGCAGGUCGACUCUAGAAAACAUG,binding signal,PUM1 PUF domain R5-KRY,4.04 log2 enrichment (interaction score)
same,binding signal,PUM1 PUF domain R5-GLR,2.62 log2 enrichment (interaction score)
same,binding signal,PUM1 PUF domain R5-RLT,2.62 log2 enrichment (interaction score)
same,binding signal,PUM1 PUF domain R5-TGR,5.8 log2 enrichment (interaction score)
same,binding signal,PUM1 PUF domain R5-RRA,4.67 log2 enrichment (interaction score)
GGCUAGAACUAGUGGAUCCCCCGGCGCCCGGCGGCUCGAGCCCGGGUAAGUUUAAAUAGUCUGCAUGCCGCCGGGCGCCAUGCCUGCAGGUCGACUCUAGAAAACAUG,binding signal,PUM1 PUF domain R7-GSV,2.83 log2 enrichment (interaction score)
same,binding signal,PUM1 PUF domain R7-QPG,4.67 log2 enrichment (interaction score)
GGCUAGAACUAGUGGAUCCCCCGGCGCCCGGCGGCUCGAGCCCGGGUAAGCGUAAAUAGUCUGCAUGCCGCCGGGCGCCAUGCCUGCAGGUCGACUCUAGAAAACAUG,binding signal,PUM1 PUF domain R8-RHD,5.28 log2 enrichment (interaction score)
GGCUAGAACUAGUGGAUCCCCCGGCGCCCGGCGGCUCGAGCCCGGGUAAGUGUUAAUAGUCUGCAUGCCGCCGGGCGCCAUGCCUGCAGGUCGACUCUAGAAAACAUG,binding signal,PUM1 PUF domain R5-MRD,2.48 log2 enrichment (interaction score)
same,binding signal,PUM1 PUF domain R5-LFS,1.78 log2 enrichment (interaction score)
GGCUAGAACUAGUGGAUCCCCCGGCGCCCGGCGGCUCGAGCCCGGGUAAGUGUACAUAGUCUGCAUGCCGCCGGGCGCCAUGCCUGCAGGUCGACUCUAGAAAACAUG,binding signal,PUM1 PUF domain R4-EFD,2.47 log2 enrichment (interaction score)
GGCUAGAACUAGUGGAUCCCCCGGCGCCCGGCGGCUCGAGCCCGGGUAAGUGUAAAGAGUCUGCAUGCCGCCGGGCGCCAUGCCUGCAGGUCGACUCUAGAAAACAUG,binding signal,PUM1 PUF domain R2-AKP,3.58 log2 enrichment (interaction score)
GGCUAGAACUAGUGGAUCCCCCGGCGCCCGGCGGCUCGAGCCCGGGUAAGUGUGAAUAGUCUGCAUGCCGCCGGGCGCCAUGCCUGCAGGUCGACUCUAGAAAACAUG,binding signal,PUM1 PUF domain R5-RRA,1.09 log2 enrichment (interaction score)
same,binding signal,PUM1 PUF domain R5-LFS,1.48 log2 enrichment (interaction score)
GGCUAGAACUAGUGGAUCCCCCGGCGCCCGGCGGCUCGAGCCCGGGUAAGUGCAAAUAGUCUGCAUGCCGCCGGGCGCCAUGCCUGCAGGUCGACUCUAGAAAACAUG,binding signal,PUM1 PUF domain R6-SYR,6.87 log2 enrichment (interaction score)

# — paper PMC8384837, “Expanding the binding specificity for RNA recognition by a PUF domain”
